# Results taken from PubChem BioAssay AID624331 (National Center for Advancing Translational Sciences (NCATS), 2012).
# Records with an inconclusive call do not appear. Active and inactive are the calls of the source. The call rests on the fitted dose curve; in most records, active means well fitted activation curve with a large enough effect; inconclusive means small, poorly fitted or top-dose-only effect; inactive means no such curve, though single readings can be large or run the other way.
# Test: qHTS assay for re-activators of p53 using a Luc reporter: Hit Validation with no p53 Expressed; on activity change, positive = activation: 0% is about no effect
# Details: p53-null cells, luciferase reporter counter-screen; series mostly up to 46.1 µM; activity change, positive = activation: at the top concentration
# Source text: The p53 tumor suppressor plays a key role in suppression of tumorigenesis and in human carcinogenesis. It is frequently found inactivated in human cancers, mainly by point mutation. These point mutations are found in a wide variety of human cancers and a majority of them affect the DNA binding domain of the protein. The point mutations either alter native p53 conformation or abolish DNA contact. Additionally, cancer cells with p53 mutations are more resistant to chemo-radiation therapies.
# This counter screen was run against the hits identified from the primary screen. It uses a cell line that was not transfected with p53. Compounds that show activity in this counter screen show unspecific activation of the assay system and are excluded from further consideration.
# NIH Chemical Genomics Center [NCGC]
# NIH Molecular Libraries Probe Production Centers Network [MLPCN]
# Assay Provider (PI): Yi Sung, University of Michigan at Ann Arbor
# 5ul of 1000 cells per well are dispensed in all wells except column 4, into white solid-bottom TC-treated Kalypsys plates. The cells are kept in Opti-MEM and supplemented with 10% FBS and dispensed using a Multidrop (Thermo). Then using the Kalypsys pin-tool, 23nl of compounds are pinned. The compounds are starting concentration at 10mM, with 1:5 dilution, 4 points, and the control compound nocodazole is pinned in column 1 at 25mM, 1:3 dilution, in duplicate, 25mM nocodazole is pinned in column 2. Please note, all concentrations are working concentrations. 5ul of 1pM purified luciferase enzyme is dispensed using the Kalypsys dispenser in column 4. Plates are incubated for 24 hrs at 37 deg C, 5% CO2, and 95% humidity. Then 4ul of the detection reagent Amplite (ABD Bioquest) is added using the Kalypsys dispenser. Plates are incubated for 10 min at ambient room temperature and are then read on the ViewLux (Perkin Elmer) using a clear filter for a luminescent read-out.
# Potency means the concentration at half of the fitted maximal effect.
SMILES,"activity change, positive = activation",Potency
CNc1ccc(/C=C/C(=O)c2ccc(C)cc2)cc1[N+](=O)[O-],4.5% (inactive),
CC(C)c1ccc(NC(=O)c2snc3ccc(Cl)cc23)cc1,,1.03 µM (active)
CCc1ccc2[nH]c(=O)c(CN(CCN3CCCC3)C(=O)NC3CCCCC3)cc2c1,-34.5% (inactive),
CCCOc1ccc(-c2cc3onc(-c4ccccc4)c3c(=O)n2C)cc1,1.56% (inactive),
O=C(Nn1c(SCc2ccc([N+](=O)[O-])cc2)nc2ccccc2c1=O)c1ccc(F)cc1,24.3% (inactive),
CN(C(=O)CSc1nnc(-c2ccco2)o1)C1CCCCC1,-25.1% (inactive),
O=C(c1cnn(-c2ccccc2)c1)c1ccccc1O,53.1% (inactive),
CC(C)CC(NC(=O)C1CCC(=O)N1)C(=O)NC(CC(C)C)C(=O)N1CCCC1C(N)=O (stereo not given),64.4% (inactive),
O=C(CN1C(=O)COc2ccccc21)Nc1ccc(F)cc1,36.7% (inactive),
Cc1cc(C(c2nnnn2Cc2ccccc2)N2CCOCC2)c(C)n1-c1ccc2c(c1)OCO2 (stereo not given),35.8% (inactive),
C/C(=N\OCC(=O)NC12CC3CC(CC(C3)C1)C2)c1cc2ccccc2o1,-6.81% (inactive),
CC(OC(=O)c1cccc([N+](=O)[O-])c1)C(=O)N1CCc2ccccc21 (stereo not given),-25.6% (inactive),
Clc1ccc(OCc2nc(-c3ccccn3)no2)c(Br)c1,76.4% (inactive),
CN(NC1CC(=O)N(c2ccccc2)C1=O)c1ccccc1 (stereo not given),25.3% (inactive),
COc1ccc2nc(SCc3ccccc3)nc(C)c2c1,35.8% (inactive),
O=C(Nc1cccnc1)Nc1ccc(Br)cc1Cl,-23.6% (inactive),
COc1ccccc1-c1cc(C(=O)Nc2cc(C)on2)no1,-34.2% (inactive),
Cc1ccc(C)c(Oc2cc(NC(=O)CCCn3nc(C)c([N+](=O)[O-])c3C)cc([N+](=O)[O-])c2)c1,-48.2% (inactive),
Cc1ccc2nc(-c3ccc(NC(=O)COC(=O)c4ccc(Br)o4)cc3)sc2c1,-74.3% (inactive),
Cc1ccc(S(=O)(=O)NCCOc2nc(N(C)C)nc(N3CCOCC3)n2)cc1,3.19% (inactive),

SMILES,"activity change, positive = activation",Potency
O=C(CSc1nc2ccccc2c(=O)[nH]1)c1ccc(O)c(O)c1,-15.6% (inactive),
O=C1c2cccc3cc([N+](=O)[O-])cc(c23)C(=O)N1CCN1CCCC1,-32.6% (inactive),
CC(Cc1ccccc1)NC(=O)c1ccc([N+](=O)[O-])cc1 (stereo not given),49.8% (inactive),
COc1ccc(-c2csc(NCc3ccco3)n2)cc1C,49% (inactive),
COc1ccccc1-c1nc(-c2ccc(Br)o2)no1,,0.82 µM (active)
Cc1nc(NCCc2ccccc2)c2nnn(Cc3ccccc3Cl)c2n1,34.4% (inactive),
CC(C)C(=O)Nc1ccc(-c2nc3cccnc3o2)cc1,20.2% (inactive),
O=C(COC(=O)CNC(=O)c1ccc([N+](=O)[O-])o1)Nc1ncc(C(F)(F)F)cc1Cl,95.4% (inactive),
C(=N\Nc1nc2ccccc2s1)/c1ccc2c(c1)OCO2,9.11% (inactive),
CCOCCCNc1nc2c([nH]1)c(=O)n(C)c(=O)n2C,46.1% (inactive),
O=C1/C(=C/Nc2ccc3c(c2)OCO3)CCc2ccccc21,-43.5% (inactive),
O=C(CSc1ccccc1)Nc1ccc(-c2nc3ccccc3[nH]2)cc1,-7.57% (inactive),
Cc1c(C(=O)N2CCc3ccccc32)oc2c1C(=O)CC(C)(C)C2,22.4% (inactive),
COc1ccc(C(=O)N/N=C(\C)c2ccccn2)cc1OC,-5.69% (inactive),
COc1ccccc1NC(CC(=O)c1ccccc1)C(=O)OCC(=O)c1ccc(C)c(C)c1 (stereo not given),61.6% (inactive),
COc1ccnc(CSC(N)=Nc2ccccc2OC)c1,-41.7% (inactive),
CCCC(=O)NC(c1cccs1)c1cc([N+](=O)[O-])c2cccnc2c1O (stereo not given),-22.1% (inactive),
Fc1cccc(NCc2cn3ccccc3n2)c1,29.4% (inactive),
CC(=O)c1ccc(NC(=O)CCc2nnc3ccc(NCc4ccco4)nn23)cc1,-24.4% (inactive),
O=C(/C=C\Nc1cccc(F)c1)c1ccc2c(c1)OCO2,-22.4% (inactive),
